Results: PMC5540273 (PLoS ONE, 2017)

Tests used:
Conditions in all cases: concentration: 1 μM, replicates: in singlicate; n = 1
PRKD3 = tested on: PRKD3
PRKG1 = tested on: PRKG1
PRKG2 = tested on: PRKG2
PRKR = tested on: T1, PRKR
T1 construct: gene EIF2AK2

PRKX = tested on: PRKX
PRP4 = tested on: PRP4
PYK2 = tested on: T2, PYK2
T2 construct: gene PTK2B

QSK = tested on: QSK
RAF1 = tested on: RAF1
RET = tested on: RET
RIOK1 = tested on: RIOK1
RIOK2 = tested on: RIOK2
RIOK3 = tested on: RIOK3
RIPK1 = tested on: RIPK1
RIPK2 = tested on: RIPK2
RIPK4 = tested on: RIPK4
RIPK5 = tested on: RIPK5
ROCK1 = tested on: ROCK1
ROCK2 = tested on: ROCK2
ROS1 = tested on: ROS1
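Note: KINOMEscan kinase panel screen.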

Structure (SMILES)	%Inh (PRKD3)	%Inh (PRKG1)	%Inh (PRKG2)	%Inh (PRKR)	%Inh (PRKX)	%Inh (PRP4)	%Inh (PYK2)	%Inh (QSK)	%Inh (RAF1)	%Inh (RET)	%Inh (RIOK1)	%Inh (RIOK2)	%Inh (RIOK3)	%Inh (RIPK1)	%Inh (RIPK2)	%Inh (RIPK4)	%Inh (RIPK5)	%Inh (ROCK1)	%Inh (ROCK2)	%Inh (ROS1)
CNC(=O)c1ccccc1Nc1nc(Nc2ccc(N3CCOCC3)cc2)ncc1Cl.Cl [GSK1576028]	81%	74%	88%	72%	17%	77%	99.7%	18%	0%	100%	100%	90.7%	100%	36%	35%	79%	80%	53%	37%	90.9%
CCn1c(-c2nonc2N)nc2c(C#CC(C)(C)O)nc(OC[C@H](N)c3ccccc3)cc21 [GSK943949]	22%	60%	92.6%	0%	92.1%	10%	7%	0%	11%	10%	11%	0%	4%	4%	0%	7%	29%	59%	91.9%	2%
COc1cc(Nc2ncc3c(C)nc(-c4cc5ccccc5[nH]4)n3n2)cc(OC)c1OC [GW869516]	0%	0%	0%	35%	0%	0%	36%	0%	18%	45%	35%	0%	23%	26%	6%	0%	0%	0%	0%	0%
Nc1ncc(-c2cccnc2)c2scc(-c3ccc4c(c3)CCN4C(=O)Cc3ccccc3)c12 [GSK683281]	18%	12%	25%	5%	23%	0%	35%	18%	11%	21%	35%	96.6%	22%	100%	82%	16%	20%	0%	6%	27%
C[C@@H](Oc1cc(-n2cnc3cc(-c4ccnc(NCCS(C)(=O)=O)c4)ccc32)sc1C(N)=O)c1ccccc1Cl [GSK907232]	0%	10%	0%	0%	0%	60%	24%	14%	18%	51%	90.6%	22%	76%	45%	14%	14%	5%	0%	0%	13%
CSc1cccc2c(-c3ccncn3)c(-c3ccc(F)cc3)nn12 [GW514786]	100%	17%	0%	0%	16%	19%	0%	14%	4%	29%	45%	0%	21%	0%	43%	0%	19%	13%	19%	0%
Oc1cc(Nc2ccnc3cc(I)ccc23)ccc1F [GW552771]	40%	0%	0%	0%	0%	18%	25%	69%	49%	85%	25%	29%	0%	0%	50%	0%	0%	30%	27%	0%
COCCOCCOc1cc2ncc3c4ccc(C#N)cc4[nH]c3c2cc1OC	0%	0%	17%	41%	0%	19%	6%	67%	0%	45%	99.4%	0%	83%	20%	0%	17%	0%	96.9%	99.2%	51%
